# Laboratory results: publication PMC12136788
# The full ranking holds about 24,000 sequences; the median of “enrichment r” is about 0.99, and the highest 2% start at about 3.7. What follows is part of a selection rich in the highest values, with near analogues and random picks from the rest.
# T1: UNK ZnF1-3 (human, UniProt Q9C0B0 31-174)
# T1 sequence: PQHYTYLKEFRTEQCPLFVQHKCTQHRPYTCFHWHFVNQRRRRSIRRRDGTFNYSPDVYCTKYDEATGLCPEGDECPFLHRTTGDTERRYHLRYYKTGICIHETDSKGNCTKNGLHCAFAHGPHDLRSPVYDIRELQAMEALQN
# B1: chr2:168009416:168009417:-_ENSMUSG00000051149_ENSMUST00000088001|perfect_dup|FALSE|FALSE (ssRNA)
# RNA: GGGAGUUCUACAGUCCGACGAUCCAUAUGGUUGAGCAGAGUAUCUGUGGGUAAAUAGCGAUUACAGUAGAGGCAUUUGCUAGUAAAAUUGUGUAUUUUCAUAAUGUAGUUGGCUACUGCUGGGACUUUCUCAGCUUUAUGUUCCAACAGAGGAUUGAGCAUCA
# B2: chr1:84034342:84034343:-_ENSMUSG00000045658_ENSMUST00000168574|mus_mus|FALSE|FALSE (ssRNA)
# RNA: GGGAGUUCUACAGUCCGACGAUCGCCUGAGAAUGGUGAAAAUAGGCGUGGAGAUCUCCCAGCAGGAAGUGUUGGAAUAGGAGAGGAAAAAAAAAGUGAGAGGAGAGUCUGGAACCUUCCUCCCCAUCUGUACUCUCCUCAAGACAACAGAGGAUUGAGCAUCA
# B3: 133834401_133834521_965_CDS_ENSMUSG00000050890_ENSMUST00000105876|mouse|control|control (ssRNA)
# RNA: GGGAGUUCUACAGUCCGACGAUCUUUCAUUCGCCCAUUCAUAGACUUUUUCUUCACAGGGAUGAGAAGUUCCAUUUUGGGGUUUUCCAGAAGUGCCUCCCCAACAGGCACAAUUUCAGUCCCCUGCUUUACGUAACUCCCCAACAACAGAGGAUUGAGCAUCA
# B4: chr8:95500983:95500984:-_ENSG00000164944_ENST00000437199|hu_hu|hu_hu_hu_mus_True|78_78 (ssRNA)
# RNA: GGGAGUUCUACAGUCCGACGAUCAGAACACAUCUAUCGAGUAAAGGACCGUACAUGGACGACCUCUCCACUGCCUCCACUAACAAACUUUCCUCUCGAGCCUCCACUGCCGCUAUUUGUACUAGCCCAGGACGGUCCCAGGCCCAACAGAGGAUUGAGCAUCA
# B5: chr7:141450121:141450122:+_ENSG00000106028_ENST00000265304|hu_mus|hu_hu_hu_mus_True|38_68 (ssRNA)
# RNA: GGGAGUUCUACAGUCCGACGAUCUCAUCCGUUCUAUGCCUUUUCUUUUGUCUGGUCACUCAGAAAUAUAAUAUUAUCAGCUAUGAUUGUUGUUGCUUGUCGCCUCACAUUGUUUUUAUCCAUGUACUCGCCAUAGUCCACUUUCAACAGAGGAUUGAGCAUCA
# B6: chr8:98731313:98731314:+_ENSG00000147649_ENST00000336273|hu_mus|motif|central (ssRNA)
# RNA: GGGAGUUCUACAGUCCGACGAUCACAAGCUUUCUCCUGUUUUGGUCGGGCUUUUGAGGUAUUCACUGGAAGCUCUUCUCGGGUGUCCUUUUCUAGGUCUUCUGUGUCCUGUGUGUGAGAGUUAUCUUCCCCUUGCUUCUUCUUCAACAGAGGAUUGAGCAUCA
# B7: 93992280_93998312_1055_3pUTR_ENSMUSG00000055932_ENSMUST00000069718|mouse|control|control (ssRNA)
# RNA: GGGAGUUCUACAGUCCGACGAUCAUCAAAGGAUUUCAACGAGACGUCGCCAUCGUCUGAGUCAUUGAGGACAUUCUGCAGCGCCAACUGACAGCGUUCUAAGAUAUAAUCCAAGGUGCCUGUUGAGCACUCUGCCACACGGUGCAACAGAGGAUUGAGCAUCA
# B8: chrX:20248820:20248821:+_ENSMUSG00000001924_ENSMUST00000001989|mus_mus|mus_mus_mus_hu_True|58_88 (ssRNA)
# RNA: GGGAGUUCUACAGUCCGACGAUCGGCGAAGUCCGUCACCACAAAGUCAGGCUCUACCAGUGAGGCCACCAAGGAUUUAAAACUAAUCUUCUUAGGUACUUUGACCUGACUGACGAUGCCUCCACGGAUGUAGUCGGAGAAGUUCAACAGAGGAUUGAGCAUCA
# B9: chr17:60770872:60770873:+_ENSG00000011028_ENST00000303375|hu_hu|hu_hu_hu_mus_True|18_78 (ssRNA)
# RNA: GGGAGUUCUACAGUCCGACGAUCUCUUUAAAAAAAAAAAAAAAAAGACAAACAAUAAUAAUGGCACUCGAGAAUCAAGAACUACAAUAGAGGGUCCGCUUUGAGUUUUUGUUCACAACAUUGUCCCCUGGGACACGGGGACUGCAACAGAGGAUUGAGCAUCA
# B10: chr17:60770872:60770873:+_ENSG00000011028_ENST00000303375|hu_hu|hu_hu_hu_mus_True|48_78 (ssRNA)
# RNA: GGGAGUUCUACAGUCCGACGAUCUCUUUAAAAAAAAAAAAAAAAAGACAAACAAUAAUAAUGGCACUCGAGAAUCAAGAACUACAAAGAAAGGGCCGCUUUGAGUUUUUGUUCACAUCGUCCUGCACUGGGACACGGGGACUGCAACAGAGGAUUGAGCAUCA
# B11: chr2:204281756:204281757:+_ENSG00000138443_ENST00000261017|hu_hu|motif|central (ssRNA)
# RNA: GGGAGUUCUACAGUCCGACGAUCCUUUUCCAAGUAAGAACGUGGAGCCCACGGUGGGUCCUCUUCAGCAUAAGGAUCACGGUACUCAACCACAGCAGCUUCCUCCUCUUCGUAAUCUUCUGGAGGAGGAGGAGGUGGGGGAGACAACAGAGGAUUGAGCAUCA
# B12: chr4:76721835:76721836:+_ENSG00000138768_ENST00000264904|hu_mus|hu_hu_hu_mus_True|68_78 (ssRNA)
# RNA: GGGAGUUCUACAGUCCGACGAUCGUUUGGCUGGGGUUUCUGAGACGCUCUGGAAUAAACUCAUGUUUGCUAAUAAAAUCCUAGUUUCUCUAUGAAAUUCUCUUUGCCAAUCCUCUUCUCUAUUAGUUGCUUUAGUUUCUCUUUCAACAGAGGAUUGAGCAUCA
# B13: chr14:62224477:62224478:+_ENSMUSG00000035235_ENSMUST00000039562|mus_hu|FALSE|FALSE (ssRNA)
# RNA: GGGAGUUCUACAGUCCGACGAUCUUCAUUGAAAAUGAAAAACCCAUCUGUCACCUGUUCCCAGUAAAAAACUGAUUGUUCUAUGAAAUCGGCUGUUUUAGUCAGAUAGGAACUGAAGUUUGAAAGACAGCCUUUCCAAGUUGCCAACAGAGGAUUGAGCAUCA
# B14: 31895827_31897285_3242_CDS_ENSMUSG00000042323_ENSMUST00000112095|mouse|control|control (ssRNA)
# RNA: GGGAGUUCUACAGUCCGACGAUCCCAACAGCCGUACAACCAUUUUUCACCAGCUGAAUCCUCCCACAGUCUCUCAAUACACACUAUAUGUGGUUGUAGAUUGGCCUCCGCAGGUUCAACAUAGACAUAAUCUCCGACAUGAUACAACAGAGGAUUGAGCAUCA
# B15: chr14:76906223:76906224:+_ENSMUSG00000022010_ENSMUST00000022587|mus_mus|FALSE|FALSE (ssRNA)
# RNA: GGGAGUUCUACAGUCCGACGAUCCACUUCCUCCCUCACCGCAUACAUCAAAUGGCUUUUCACCAGAUCCAUAGCUUGCUCUAUUUUGUUGUCGAUAGCUACCACACUUGCACCAGAGCUAUUGUCAAGUCUCACGGAAGCGUUCAACAGAGGAUUGAGCAUCA
# B16: chr5:143665338:143665339:-_ENSMUSG00000029580_ENSMUST00000100497|mus_hu|FALSE|FALSE (ssRNA)
# RNA: GGGAGUUCUACAGUCCGACGAUCCACCUUCACCGUUCCAGUUUUUAAAUCCUGAGUCAAGCCAAAAAAAAAAAAAAAACCAAAACAAAACAAAAAAAACAAAUAAAGCCAUGCCAAUCUCAUCUUGUUUUCUGCGCAAGUUAGCAACAGAGGAUUGAGCAUCA
# B17: 55618536_55618656_2401_CDS_ENSG00000126787_ENST00000247191|human|control|control (ssRNA)
# RNA: GGGAGUUCUACAGUCCGACGAUCAACAUCUGAAAUUCCUUCUUUUUUGUUAGUAUUAAUAUCAUCUGCUACUCCACCAGCAAGAAGAGGCAAACUCAUUCUCUCACUGGAUAAACAAUCCACCUUCAAGUCUGUCUUAUUUACCAACAGAGGAUUGAGCAUCA
# B18: chr9:108650075:108650076:+_ENSMUSG00000032601_ENSMUST00000035220|mus_mus|FALSE|FALSE (ssRNA)
# RNA: GGGAGUUCUACAGUCCGACGAUCAGCAAUUUGUUUAUGUAAACAGCACAGAGGUUAAACAAAACAAAACAAAACAAAAACCUACUAAAUACAAACAACAAAAACCCUAACCCAGAUAACCUUUCCUGGCUACUACUGGAAAGACAACAGAGGAUUGAGCAUCA
# B19: chr14:76904430:76904431:+_ENSMUSG00000022010_ENSMUST00000022587|mus_mus|mus_mus_mus_hu_True|58_108 (ssRNA)
# RNA: GGGAGUUCUACAGUCCGACGAUCUGCUGGAAAAAAAACCCUCGUGGAAAAAAAGAGGGAACACCAGCAGCCUUGUACAAACUAGAUAAAAUCUUCUGGCUUUCCGCAGCCCAGGGAGAAACAGAAAACGGCAGCCCUAAUUUACAACAGAGGAUUGAGCAUCA
# B20: chr1:71529667:71529668:-_ENSG00000132485_ENST00000254821|hu_hu|FALSE|FALSE (ssRNA)
# RNA: GGGAGUUCUACAGUCCGACGAUCUUGUCACUGGAAAUACUGUUAAGAGAAACCUUUUUAUUUUUUAAACCAGAAAACAAACUAAAGCUCAUGUGACCAGAUUUUAAUUUUGAGAAAUAAACUCCAAAAGCAUUUUAAGCCAUACAACAGAGGAUUGAGCAUCA
# B21: chr1:109605425:109605426:-_ENSG00000197780_ENST00000461096|hu_mus|FALSE|FALSE (ssRNA)
# RNA: GGGAGUUCUACAGUCCGACGAUCUUUAAUCAACUCUCCGUUCUCACAAUUAAAGUACUUACAUUUCCGUCACUAGAGCACAGCCAGAAACACCUGGGCUGGCAUCGGCUCUUUAAGCCCUGCCGUUCCCACUACUGAGGCAUUCAACAGAGGAUUGAGCAUCA
# B22: chr2:32530853:32530854:+_ENSG00000119820_ENST00000437765|hu_mus|FALSE|FALSE (ssRNA)
# RNA: GGGAGUUCUACAGUCCGACGAUCUUCAGAAUUCUGACCAAAAAAAAGAAAAAAAAAUCCCAGAUAACUGCAAUUACUUAAAUACAAAAAAUAUUGUUUUAAAAAGACUUUAAGCCUGCCUCUCUAUCUGGAAUGUAUAAAAUUCAACAGAGGAUUGAGCAUCA
# B23: 77377103_77377223_5427_3pUTR_ENSG00000048649_ENST00000308488|human|control|control (ssRNA)
# RNA: GGGAGUUCUACAGUCCGACGAUCUACAGUCCACCCAGGCCUUAAGAAAGACCACAUUCAUUUCACUAAUAACUCUCCAUCAGACACAAUAUAUUUGAGGCCACCUUAUUACCACUGCAUAAAGCUUAUUUAAAAAAAUUUGUUCAACAGAGGAUUGAGCAUCA
# B24: 39249924_39250044_1625_CDS_ENSG00000115904_ENST00000402219|human|control|control (ssRNA)
# RNA: GGGAGUUCUACAGUCCGACGAUCACUCCGGUACUGUAAAGAUAUCAAUGCUGCCAUCCAAUUGUUUUUCUCUUCAGCUGACUUGGCAGAAAAUAUAACACUAUUUUCAUCUUUUAAAAUUAUUUCAAAAGCAUGCUUGUAUUCCAACAGAGGAUUGAGCAUCA
# B25: chr3:124025330:124025331:+_ENSMUSG00000044528_ENSMUST00000058994|mus_mus|FALSE|FALSE (ssRNA)
# RNA: GGGAGUUCUACAGUCCGACGAUCGUUUAAUCUUAAUUCCCACCACCACUCAUACCGCUGCCAACCCUUAAAAACACAUUAGACAAUAACAAUAGCAAUAUUUAAAAAAGCACGACCCGUUCUGAAAAACAGAAACUCUCUAGCCAACAGAGGAUUGAGCAUCA
# Molecular target: T1, UNK ZnF1-3
# Test: nsRBNS (natural sequence RNA bind-n-seq); RBNS binding buffer (assumed for nsRBNS): 25 mM Tris pH 7.5, 150 mM KCl, 3 mM MgCl2, 0.01% Triton X-100, 500 ug/ml BSA, 20 U/ml SUPERase-In, 4 C; UNK is unkempt and MSI1 is Musashi-1; names of the RNAs are library labels; protein concentration not given here; high values mean tight binding
row,Binder,binding signal
1,B1,2.12 enrichment R
2,B2,1.32 enrichment R
3,B3,0.863 enrichment R
4,B4,1.53 enrichment R
5,B5,0.44 enrichment R
6,B6,0.279 enrichment R
7,B7,1.07 enrichment R
8,B8,0.887 enrichment R
9,B9,4.19 enrichment R
10,B10,4.71 enrichment R
11,B11,0.684 enrichment R
12,B12,0.621 enrichment R
13,B13,0.96 enrichment R
14,B14,1.01 enrichment R
15,B15,1.04 enrichment R
16,B16,2.75 enrichment R
17,B17,1.29 enrichment R
18,B18,4.03 enrichment R
19,B19,2 enrichment R
20,B20,1.66 enrichment R
21,B21,0.922 enrichment R
22,B22,4.78 enrichment R
23,B23,3.78 enrichment R
24,B24,1.14 enrichment R
25,B25,4.17 enrichment R
